Assay results published in PubChem BioAssay AID1159580 (chemical genetic matrix, 2015).
The whole screen tested about 5,500 compounds, of which about 2,000 (36%) were called active. Roughly 18% stayed inconclusive and do not appear here. Cut-off read from the data, not from the text of the source: active = normalized growth mostly below about 0.91 (no sharp cut-off); inconclusive = no clear call, values can overlap the other calls; inactive = mostly above about 0.92. This is one part of the list.

Test: chemical genetic growth profiling, strain panel (AID 1159580);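 note: tested at 20 µM; growth read once vehicle control cultures reached saturation at 30 °C; 1 = growth at the plate median or of vehicle wells; lower values mean less growth of the strain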
Conditions: growth OD
[1] = S. cerevisiae deletion strains, locus YAL013W, strain DEP1, stronger effect = lower value
[2] = S. cerevisiae deletion strains, locus YBR229C, strain ROT2, stronger effect = lower value
[3] = S. cerevisiae deletion strains, locus YDL101C, strain DUN1, stronger effect = lower value
[4] = S. cerevisiae deletion strains, locus YDR150W, strain NUM1, stronger effect = lower value
[5] = S. cerevisiae deletion strains, locus YEL061C, strain CIN8, stronger effect = lower value
[6] = S. cerevisiae deletion strains, locus YGR078C, strain PAC10, stronger effect = lower value
[7] = S. cerevisiae deletion strains, locus YHR030C, strain SLT2, stronger effect = lower value
[8] = S. cerevisiae deletion strains, locus YJR043C, strain POL32, stronger effect = lower value
[9] = S. cerevisiae deletion strains, locus YJR075W, strain HOC1, stronger effect = lower value
[10] = S. cerevisiae deletion strains, locus YKL190W, strain CNB1, stronger effect = lower value
[11] = S. cerevisiae deletion strains, locus YLR039C, strain RIC1, stronger effect = lower value
[12] = S. cerevisiae deletion strains, locus YLR262C, strain YPT6, stronger effect = lower value
[13] = S. cerevisiae deletion strains, locus YMR263W, strain SAP30, stronger effect = lower value
[14] = S. cerevisiae deletion strains, locus YMR307W, strain GAS1, stronger effect = lower value
[15] = S. cerevisiae deletion strains, locus YNL153C, strain GIM3, stronger effect = lower value
[16] = S. cerevisiae deletion strains, locus YNL322C, strain KRE1, stronger effect = lower value
[17] = S. cerevisiae deletion strains, locus YPL055C, strain LGE1, stronger effect = lower value
[18] = S. cerevisiae deletion strains, locus YPL241C, strain CIN2, stronger effect = lower value

Measured: normalized growth

O=C(O)CCS(=O)(=O)/C=C/c1ccccc1
inactive: [1] 0.995 | [2] 0.989 | S. cerevisiae deletion strains, locus YCL061C, strain MRC1, stronger effect = lower value 1 | [3] 1.04 | [4] 0.984 | [5] 1 | [6] 1.02 | [7] 0.996 | S. cerevisiae deletion strains, locus YHR087W, strain rtc3, stronger effect = lower value 1.01 | S. cerevisiae deletion strains, locus YJL187C, strain SWE1, stronger effect = lower value 0.992 | [8] 0.989 | [9] 1 | [10] 0.979 | [11] 0.989 | S. cerevisiae deletion strains, locus YLR058C, strain SHM2 (second series), stronger effect = lower value 0.982 | S. cerevisiae deletion strains, locus YLR085C, strain ARP6, stronger effect = lower value 0.988 | [12] 1 | S. cerevisiae deletion strains, locus YML094W, strain GIM5, stronger effect = lower value 1.11 | S. cerevisiae deletion strains, locus YMR219W, strain ESC1, stronger effect = lower value 0.991 | [13] 0.955 | [14] 0.951 | [15] 1.01 | S. cerevisiae deletion strains, locus YNL298W, strain CLA4 (second series), stronger effect = lower value 0.997 | [16] 0.992 | S. cerevisiae deletion strains, locus YNR030W, strain Alg12, stronger effect = lower value 1.03 | [17] 1.02 | [18] 1.12 | S. cerevisiae deletion strains, locus YPR135W, strain CTF4, stronger effect = lower value 1.08

COc1ccc(/C=C/c2cc(O)cc(O[C@@H]3O[C@H](CO)[C@@H](O)[C@H](O)[C@H]3O)c2)cc1O
inactive: [1] 1 | S. cerevisiae deletion strains, locus YBR021W, strain FUR4, stronger effect = lower value 0.999 | [2] 1.01 | S. cerevisiae deletion strains, locus YCL029C, strain bik1, stronger effect = lower value 1.02 | S. cerevisiae deletion strains, locus YDL035C, strain GPR1, stronger effect = lower value 1.02 | S. cerevisiae deletion strains, locus YDL074C, strain BRE1, stronger effect = lower value 1.01 | [3] 1.02 | S. cerevisiae deletion strains, locus YDL134C, strain PPH21, stronger effect = lower value 1.01 | S. cerevisiae deletion strains, locus YDL185W, strain tfp1, stronger effect = lower value 1.02 | S. cerevisiae deletion strains, locus YDL192W, strain arf1, stronger effect = lower value 1.02 | S. cerevisiae deletion strains, locus YDR101C, strain arx1, stronger effect = lower value 1.01 | [4] 1.01 | S. cerevisiae deletion strains, locus YDR162C, strain NBP2, stronger effect = lower value 1.02 | S. cerevisiae deletion strains, locus YDR318W, strain mcm21, stronger effect = lower value 1.03 | S. cerevisiae deletion strains, locus YDR388W, stronger effect = lower value 1.01 | S. cerevisiae deletion strains, locus YDR502C, strain sam2, stronger effect = lower value 1.02 | [5] 1 | S. cerevisiae deletion strains, locus YER110C, stronger effect = lower value 1.03 | S. cerevisiae deletion strains, locus YER155C, strain BEM2, stronger effect = lower value 0.995 | S. cerevisiae deletion strains, locus YER167W, strain BCK2, stronger effect = lower value 1.03 | S. cerevisiae deletion strains, locus YGL078C, strain dbp3, stronger effect = lower value 1.02 | S. cerevisiae deletion strains, locus YGL086W, strain mad1, stronger effect = lower value 1.03 | S. cerevisiae deletion strains, locus YGL248W, strain PDE1, stronger effect = lower value 1.01 | [6] 1.03 | S. cerevisiae deletion strains, locus YGR135W, strain pre9, stronger effect = lower value 1.01 | S. cerevisiae deletion strains, locus YGR229C, strain SMI1, stronger effect = lower value 0.988 | S. cerevisiae deletion strains, locus YGR252W, strain gcn5, stronger effect = lower value 1.06 | [7] 1 | S. cerevisiae deletion strains, locus YHR079C, strain IRE1 (second series), stronger effect = lower value 1.02 | S. cerevisiae deletion strains, locus YHR094C, strain hxt1, stronger effect = lower value 1.02 | S. cerevisiae deletion strains, locus YHR129C, strain ARP1, stronger effect = lower value 1.01 | S. cerevisiae deletion strains, locus YHR200W, strain rpn10, stronger effect = lower value 1.03 | S. cerevisiae deletion strains, locus YIL066C, strain RNR3, stronger effect = lower value 1.02 | S. cerevisiae deletion strains, locus YIL073C, strain SPO22, stronger effect = lower value 1.06 | S. cerevisiae deletion strains, locus YIL125W, strain kgd1, stronger effect = lower value 0.999 | S. cerevisiae deletion strains, locus YIR030C, strain dcg1, stronger effect = lower value 1.01 | S. cerevisiae deletion strains, locus YJL095W, strain BCK1, stronger effect = lower value 1.01 | S. cerevisiae deletion strains, locus YJL134W, strain LCB3, stronger effect = lower value 1.01 | S. cerevisiae deletion strains, locus YJL168C, strain set2, stronger effect = lower value 1.01 | S. cerevisiae deletion strains, locus YJL187C, strain SWE1 (second series), stronger effect = lower value 1.01 | [8] 1.01 | [9] 0.973 | S. cerevisiae deletion strains, locus YKL009W, strain mrt4, stronger effect = lower value 1.03 | S. cerevisiae deletion strains, locus YKL068W, stronger effect = lower value 1.02 | S. cerevisiae deletion strains, locus YKL085W, strain MDH1 (second series), stronger effect = lower value 1.04 | S. cerevisiae deletion strains, locus YKL085W, strain MDH1, stronger effect = lower value 1.04 | [10] 1 | S. cerevisiae deletion strains, locus YKR001C, strain vps1, stronger effect = lower value 1.03 | [11] 1.04 | S. cerevisiae deletion strains, locus YLR058C, strain SHM2, stronger effect = lower value 1.01 | S. cerevisiae deletion strains, locus YLR102C, strain apc9, stronger effect = lower value 1.02 | [12] 1.05 | S. cerevisiae deletion strains, locus YLR268W, strain sec22, stronger effect = lower value 1.02 | S. cerevisiae deletion strains, locus YLR330W, strain CHS5, stronger effect = lower value 1.01 | S. cerevisiae deletion strains, locus YLR342W, strain FKS1 (second series), stronger effect = lower value 1.05 | S. cerevisiae deletion strains, locus YLR371W, strain rom2, stronger effect = lower value 1.01 | S. cerevisiae deletion strains, locus YLR418C, strain cdc73, stronger effect = lower value 0.987 | S. cerevisiae deletion strains, locus YML016C, strain PPZ1, stronger effect = lower value 1.02 | S. cerevisiae deletion strains, locus YML032C, strain rad52, stronger effect = lower value 1.01 | S. cerevisiae deletion strains, locus YML124C, strain tub3, stronger effect = lower value 1.01 | S. cerevisiae deletion strains, locus YMR078C, strain ctf18, stronger effect = lower value 1.02 | S. cerevisiae deletion strains, locus YMR223W, strain ubp8, stronger effect = lower value 1.03 | [13] 1.02 | [14] 1.04 | S. cerevisiae deletion strains, locus YNL067W, strain RPL9B, stronger effect = lower value 1.01 | S. cerevisiae deletion strains, locus YNL128W, strain TEP1, stronger effect = lower value 1.02 | [15] 1.02 | S. cerevisiae deletion strains, locus YNL233W, strain BNI4, stronger effect = lower value 1.01 | S. cerevisiae deletion strains, locus YNL250W, strain rad50, stronger effect = lower value 1.03 | S. cerevisiae deletion strains, locus YNL271C, strain bni1, stronger effect = lower value 1.03 | S. cerevisiae deletion strains, locus YNL298W, strain CLA4, stronger effect = lower value 1.03 | S. cerevisiae deletion strains, locus YNL307C, strain MCK1, stronger effect = lower value 1.03 | [16] 1.01 | S. cerevisiae deletion strains, locus YNR052C, strain pop2, stronger effect = lower value 1.01 | S. cerevisiae deletion strains, locus YOL006C, strain TOP1, stronger effect = lower value 1.08 | S. cerevisiae deletion strains, locus YOL012C, strain htz1 0.868 | S. cerevisiae deletion strains, locus YOL147C, strain pex11, stronger effect = lower value 1.01 | S. cerevisiae deletion strains, locus YOR061W, strain CKA2, stronger effect = lower value 1.02 | S. cerevisiae deletion strains, locus YOR069W, strain VPS5, stronger effect = lower value 1 | S. cerevisiae deletion strains, locus YOR136W, strain idh2, stronger effect = lower value 1.02 | S. cerevisiae deletion strains, locus YOR144C, strain elg1, stronger effect = lower value 1.01 | S. cerevisiae deletion strains, locus YOR184W, strain ser1, stronger effect = lower value 1.05 | S. cerevisiae deletion strains, locus YOR316C, strain cot1, stronger effect = lower value 1.02 | [17] 1.03 | [18] 1.01 | S. cerevisiae deletion strains, locus YPR119W, strain clb2, stronger effect = lower value 1.01 | S. cerevisiae deletion strains, locus YPR141C, strain kar3, stronger effect = lower value 1.03 | S. cerevisiae deletion strains, locus YPR163C, strain tif3, stronger effect = lower value 1.03 | S. cerevisiae deletion strains, locus YPR167C, strain met16, stronger effect = lower value 1.02 | S. cerevisiae deletion strains, strain wtn01, stronger effect = lower value 0.994 | S. cerevisiae strains, strain wild type, stronger effect = lower value 1.01

Oc1cc(O)cc(/C=C/c2ccc(O)c(O)c2)c1
inactive: S. cerevisiae deletion strains, locus YAL040C, strain CLN3, stronger effect = lower value 1.01 | S. cerevisiae deletion strains, locus YCL061C, strain MRC1 (second series), stronger effect = lower value 0.992 | S. cerevisiae deletion strains, locus YDR363W, strain ESC2, stronger effect = lower value 0.955 | [13] 1.01 | [14] 0.979 | S. cerevisiae deletion strains, locus YNL197C, strain WHI3, stronger effect = lower value 1 | [16] 0.989 | S. cerevisiae deletion strains, locus YOR083W, strain WHI5 (second series), stronger effect = lower value 0.993
active: [6] 0.691 | S. cerevisiae deletion strains, locus YNL175C, strain NOP13, stronger effect = lower value 0.71
